Screening results: PubChem BioAssay, National Center for Advancing Translational Sciences (NCATS)
KinaseGlo FLuc: Kinase-Glo luciferase inhibition (counter-screen) | Q27757 | Kinase-Glo luciferase, ATP luminescence, 8 min | Potency, µM (titrated, usually from 38.3 µM), for the others: top-dose activity change, negative = inhibition, hits mostly inhibitors | hit rate 0.28% among 200,000; note: % is set by controls: 0 for no effect and ±100 for the full control effect; nearly all actives have a fitted effect of over 60% in size
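Compounds were added to a substrate mix at pH 7.2 (50 mM imidazole, 10 uM ATP, within the enzyme's linear range), followed by Kinase-Glo detection reagent; luminescence was measured after 8 minutes at ambient temperature.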
NPC1 prom act: activators of NPC1 promoter. Potency, µM (highest dose often 9.22 µM), for the others: top-dose activation, most hits filed as activators. AID 485313. Huh7 NPC1 promoter luciferase reporter, 24 h. hit rate 2.4% among 320,000; note: % of control where 0% means no effect; nearly all actives have a fitted effect of over 60% in size
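Readout is luciferase luminescence, reflecting NPC1 promoter activation in stably transfected Huh7 cells after 24 h compound exposure at 37 °C in reduced-serum medium with 10% FBS.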
Rab9 prom act: Rab9 promoter activation | hit rate 2.8% among 320,000 | Huh7 Rab9 promoter-luciferase reporter, luminescence, 24 h | Potency, µM (titrated, usually from 9.22 µM), for the others: at the top dose activation, negative = inhibition, usual class: activators; note: % of control where 0% means no effect; nearly all actives have a fitted effect of over 60% in size
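Luminescence read-out: Huh7 cells stably expressing Rab9-luciferase, treated 24 h with compound at 37 °C, then lysed with luciferase reagent for 10 min at ambient before reading.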
ELG1 genotox: inducers of genotoxicity in HEK293T ELG1-luciferase cells | HEK293T ELG1-luciferase reporter, luminescence, 16 h | hit rate 1.3% among 330,000 | Potency, µM (titrated, usually from 46 µM), inactives show at the highest dose activity change, positive = activation, hits mostly activators; note: % of control where 0% means no effect; nearly all actives have a fitted effect of over 60% in size
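HEK293T cells expressing luciferase-tagged ELG1 were treated with compound or DMSO for 16 hr at 37°C. Luciferase activity was then read after 30 min with ONE-Glo at room temperature; rising signal flags genetic stress.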
SMN2 splice enh: enhancers of SMN2 splice variant expression; HEK293 SMN2-luciferase splicing reporter, luminescence, 30-36 h; Potency, µM (series often up to 46.1 µM), without a hit: at the highest dose activity change, positive = activation, actives largely listed as activators; hit rate 2.8% among 210,000; AID 1458; note: % of control where 0% means no effect; nearly all actives have a fitted effect of over 55% in size
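HEK293 cells carry an SMN2 minigene-luciferase reporter in which exon 7 inclusion puts luciferase in frame. Cells were seeded at 2000 cells/well, attached for 10-12 hours, then exposed to compounds for 30-36 hours at 37C before ONE-Glo luminescence.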
FLuc modulator: inhibits or activates purified firefly luciferase, miR-21 counter-screen; P08659; purified FLuc, Km substrates, luminescence inhibition; Potency, µM (top dose mostly 57.5 µM), without a hit: at the top dose activity change, negative = inhibition, hits mostly inhibitors; hit rate 6.9% among 360,000;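 note: plate controls were vehicle for no effect and reference inhibitor for full effect; nearly all actives have a fitted effect of over 55% in size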
Target sequence (P08659 whole entry, looked up): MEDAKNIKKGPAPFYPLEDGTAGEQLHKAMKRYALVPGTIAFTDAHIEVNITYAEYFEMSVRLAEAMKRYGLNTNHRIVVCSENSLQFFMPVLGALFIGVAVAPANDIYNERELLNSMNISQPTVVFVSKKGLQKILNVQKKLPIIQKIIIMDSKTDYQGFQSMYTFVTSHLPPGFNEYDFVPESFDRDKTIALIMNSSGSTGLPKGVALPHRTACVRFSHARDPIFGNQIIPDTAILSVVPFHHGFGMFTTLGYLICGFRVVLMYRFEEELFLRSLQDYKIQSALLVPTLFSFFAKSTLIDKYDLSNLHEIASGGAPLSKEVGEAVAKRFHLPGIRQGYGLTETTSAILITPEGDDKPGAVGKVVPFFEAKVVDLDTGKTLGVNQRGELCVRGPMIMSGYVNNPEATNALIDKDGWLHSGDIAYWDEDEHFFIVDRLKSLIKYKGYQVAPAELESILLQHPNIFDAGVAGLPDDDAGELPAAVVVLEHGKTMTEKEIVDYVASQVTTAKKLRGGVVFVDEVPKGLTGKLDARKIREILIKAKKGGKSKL
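Purified P. pyralis luciferase, 10 nM final, with Km-level 10 uM D-luciferin and 10 uM ATP in 50 mM Tris acetate pH 7.5, 10 mM Mg acetate, 0.01% Tween-20, 0.05% BSA; 6-point qHTS titration about 60 µM downward; luminescence read.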
An asterisk follows results filed as active; u = inconclusive; x = no result given; [ ] = remark or other dose. The list is not random: actives were taken first. Their share in the collection is about 7.3%. Calls come from the whole dose curve; as a rule, active = well fitted curve in the direction sought with a large enough effect; inconclusive = small, poorly fitted or top-dose-only effect, or another doubt; inactive = no such curve, though single readings can be large; an effect the other way counts as inactive or inconclusive. Potency is the fitted concentration of half-maximal effect.

SMILES | KinaseGlo FLuc | NPC1 prom act | Rab9 prom act | ELG1 genotox | SMN2 splice enh | FLuc modulator
Cc1cc(C(=O)COC(=O)c2cc(Cl)ccc2N)c(C)n1Cc1ccco1 | 1% | 3.5µM* | 2.5µM* | 9.2µM* | 14µM* | 2.4µM*
CC(=O)Cn1ncc(N(C)Cc2ccccc2)c(Cl)c1=O | x | u | u | u | x | 17µM*
Cc1cccnc1Nc1nc(-c2ccc(O)cc2)cs1 | -9% | u | 3.5µM* | u | 25µM* | 6.7µM*
O=c1oc(CCCO)cc2ccc(/C=C/c3cccc([N+](=O)[O-])c3)cc12 | x | 4µM* | -6% | 4.1µM* | x | u
CC(C)[C@H](NC(=O)Nc1ccc(Oc2ccccc2)cc1)C(=O)O | -4% | 2% | -3% | 2% | -3% | 24µM*
CCC(=O)c1ccc(OCC(=O)Nc2nn3cnnc3s2)cc1 | -1% | 3% | 1% | 7% | -3% | 27µM*
CC(C)(C)c1cc2c(O)c(c1)Cc1cc(C(C)(C)C)cc(c1O)Cc1cc(C(C)(C)C)cc(c1O)Cc1cc(C(C)(C)C)cc(c1O)Cc1cc(C(C)(C)C)cc(c1O)Cc1cc(C(C)(C)C)cc(c1O)Cc1cc(C(C)(C)C)cc(c1O)Cc1cc(C(C)(C)C)cc(c1O)C2 | -12%[7.66 µM] | x | x | x | -7%[9.22 µM] | x
O=C(N/N=C\c1cccc(OC(=O)c2ccco2)c1)c1ccc2c(c1)OCO2 | -3% | 24% | 25% | 15µM* | u | 1.7µM*
Cc1ccc(C(=O)NC2CCc3ccccc3C2=O)cc1 (configuration not stated) | -7% | 2.5µM* | 2.2µM* | 5% | 13µM* | 12µM*
COc1ccc(NC(=O)c2ccc3c(=O)n4nc(Nc5cccc(Cl)c5C)sc4nc3c2)cc1 | x | x | x | x | x | -8%
Cc1nn(Cc2ccc(Cl)cc2)c(C)c1NC(=O)c1noc2c1CCCCC2 | 2% | -3% | -6% | -8% | -26% | 3%
CCn1cc2c(n1)-c1c(oc(C(=O)Nc3cccc(C(F)(F)F)c3)c1C)CC2 | x | x | x | x | x | 0%
CC(=O)c1cccc(NC(=O)N2CCc3ccccc3C2)c1 | -1% | 4µM* | u | u | 21% | 13µM*
Cc1ccc(NC(=O)C(NS(=O)(=O)c2ccc3c(c2)CCC(=O)N3)c2ccccc2)cc1C (configuration not stated) | x | x | x | x | 8% | u
N#Cc1c(N)nc2c(c1N)CC(CO)O2 (configuration not stated) | -2% | -1% | -1% | 1% | -5% | 4%
Cc1cccc(N2CCN(C(c3ccccc3)c3nnc(-c4ccccc4Cl)o3)CC2)c1C (configuration not stated) | x | x | x | x | 2% | u
CCC(=O)N1CCc2cc(CNS(=O)(=O)c3ccc(C(C)C)cc3)ccc21 | x | x | x | x | -5% | -3%
COc1ccccc1NC(=O)C1=C(C)Nc2c(C(=O)Nc3ccc(C)cc3)cnn2C1c1cccc(OC)c1OC (configuration not stated) | x | x | x | x | x | -6%
CC1(C)CCC(=O)N2CC[C@H]3C[C@H](OC(=O)Nc4ccc5c(c4)OCO5)C[C@@H]1[C@H]32 | x | 4µM* | u | -5% | x | 15µM*
c1cn2cc(CSC3CCCCC3)nc2s1 | -12% | 3.2µM* | 4µM* | 2.3µM* | 14µM* | 12µM*
Cc1ccc(CN2CCN(CC(=O)N/N=C/c3ccccc3F)CC2)cc1 | x | 6% | u | u | x | 1.7µM*
Cn1c(-c2ccccc2)cc(=O)c2ccccc21 | -2% | 1% | 0% | 2% | 8% | -19%
Brc1ccc(-c2cn3ccccc3n2)s1 | u | 1µM* | 0.35µM* | 0.65µM* | 7.1µM* | 0.76µM*
COc1ccccc1OCC(=O)N/N=C1\CCCCc2ccccc21 | x | 1% | -2% | -7% | x | -17%
CC(=O)c1cccc(NC(=O)Nc2sc3nc4n(c(=O)c3c2C)CCC(C)CC4)c1 (configuration not stated) | x | x | x | x | -4% | -7%
SMILES | KinaseGlo FLuc | NPC1 prom act | Rab9 prom act | ELG1 genotox | SMN2 splice enh | FLuc modulator
O=C(CNC(=O)c1ccc(Cl)cc1Cl)OCC(=O)N1CCCC1 | x | 1% | -5% | -1% | x | 3%
CC(C)NC(=O)N1CCCN(c2nc3ccc(Cl)cc3s2)CC1 | x | -4% | -9% | -4% | x | u
COc1cc(NC(=O)COc2c(C)cc(C)cc2[N+](=O)[O-])c(OC)cc1Cl | -1% | -1% | -2% | -1% | 1% | 6%
COc1ccc(CCNC(=O)c2cccs2)cc1OC | 0% | -5% | -5% | -2% | 10% | -1%
CC1(C)Cc2nc3sc4c(NCCO)ncnc4c3cc2CS1 | x | 21% | u | 1% | x | 19µM*
CCn1ccc(C(=O)Nc2cccc(Cl)c2)n1 | -1% | 3.5µM* | 1.4µM* | u | 13µM* | 11µM*
N/C(=N\OC(=O)COc1ccc(Br)cc1Cl)c1cccnc1 | 3% | u | u | u | 18µM* | 8.5µM*
COC(=O)CSc1nc2ccc(C)cc2[nH]1 | 4% | -1% | 0% | 1% | -2% | u
Cc1ccc(C)c(N)c1 | x | 0% | -5% | 1% | -2% | -11%
Nc1nc(-c2ccc3ccccc3c2)cs1 | -6% | 3.2µM* | 0.79µM* | 4.6µM* | 11µM* | 3.8µM*
CCOc1cccc2sc(NC(=O)c3ccc(Br)s3)nc12 | -1% | 19% | 16% | -1% | -21% | 2.7µM*
Cc1ccc(-c2nc(CCNC(=O)C(=O)Nc3ccc(C)c(C)c3)cs2)cc1 | x | x | x | x | x | 1%
CC1=NN(C(N)=S)C(=O)C1N=Nc1cccc(Cl)c1 (configuration not stated) | x | u | u | u | x | 17µM*
Cc1ccc(CNC(=O)c2c(-c3cccc(Br)c3)noc2C)o1 | x | x | x | x | x | -4%
Oc1sc(C=Nc2ccc(F)cc2)c2ccccc12 | -2% | 3.2µM* | 2.8µM* | 14% | 10µM* | u
COc1ccc(NC(=O)c2scc(S(=O)(=O)C(C)C)c2N)cc1 | x | 2.5µM* | 1.1µM* | u | x | 6µM*
O=C(O)c1cccc(N=Nc2c(S(=O)(=O)O)ccc3c2C(=O)c2ccccc2C3=O)c1O | -2%[7.66 µM] | x | x | x | -5%[9.22 µM] | x
O=C1/C(=C\c2ccc(O)c(O)c2)C(c2ccccc2)=NN1c1ccccc1 | -10% | -12% | -13% | 8% | -2% | 19µM*
O=C(Nc1ccc(NC(=O)c2ccco2)nc1)c1cccc(F)c1 | x | 0.89µM* | 3.2µM* | u | x | 5.4µM*
CCCCc1c(O)n2c(nc3ccccc32)[nH]c1=O | -1% | 0% | -3% | 2% | u | u
O=C(CCCCn1c(=O)c2ccccc2n(Cc2cccc(F)c2)c1=O)NCc1ccc2c(c1)OCO2 | x | x | x | x | -8% | -3%
COc1cccc(Nc2nnc(-c3cc4ccc(O)cc4oc3=O)s2)c1 | x | x | x | x | x | -19%
CC(Nc1ccc(-c2nc(-c3ccncc3)no2)cc1[N+](=O)[O-])c1ccccc1 (configuration not stated) | x | x | x | x | x | -7%
COc1ccc2c(c1)c(=O)c(C(=O)c1ccccc1)cn2CC(=O)Nc1ccc2c(c1)OCO2 | x | x | x | x | -1% | -7%
c1ccc(Cc2ccc(OCCn3cncn3)cc2)cc1 | -3% | -3% | 0% | u | -28% | 1%
Clc1nc(Nc2ccccc2)nc(Nc2ccccc2)n1 | -3% | 0% | 5% | 7% | -15% | 24µM*
